Data on 11 compounds can be found in PubChem BioAssay (NCATS).

The nature of assay [1]: Immunotoxin (HA22) sensitization/mitigation study. Vehicle arm (PBS) (AID 1159510; call rule not given here; further: potency means the concentration at half of the fitted maximal effect).
Assay [2] can be described thus: Immunotoxin (SS1P) sensitization/mitigation study. Vehicle arm (DMEM) (AID 1159513; call rule not given here; further: potency means the concentration at half of the fitted maximal effect).
Assay [3] in a line: High-throughput drug toxicity screening in the BPDCN cell line Gen2.2 (AID 1224824; call rule not given here;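 further: cells exposed to compounds for 48 h before reading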). The note with it: Gen2.2 BPDCN cells; at 45.8 µM (top of the series). The essentials: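 Gen2.2 cells (500/well) in phenol red-free RPMI with 10% FBS were exposed to compounds for 48 h at 37 °C, 5% CO2. Viability was read by CellTiter-Glo luminescence and normalized to DMSO (100%) and 9.2 uM bortezomib (0%).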

Assay [4] can be described thus: High-throughput drug toxicity screening in the BPDCN cell line Cal-1 (AID 1224825; call rule not given here). The note with it: Cal-1 BPDCN cell viability, qHTS; at 45.8 µM (top of the series). The essentials:
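Cal-1 cells, 500 per well in phenol-red-free RPMI with 10% FBS, exposed to compounds for 48 hours at 37C, 5% CO2. Viability read by CellTiter-Glo luminescence; percent activity normalized to DMSO (100%) and 9.2 uM bortezomib final (0%).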

The nature of assay [5]: qHTS assay for measurement of the activity of small molecule inhibitors on Zika virus induced Caspase-3 activity in human iPSC derived neural progenitor cells (hNPCs) (AID 1224857). Further: % of control where 0% means no effect; nearly all actives have a fitted effect of over 65% in size. In outline: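 Quantitative HTS format: human iPSC neural progenitors, 1 h compound pretreatment, ZIKV 2 FFU/cell for 6 h at 37 C. Percent inhibition derived from luminescent caspase-3/7 signal between uninfected and infected controls.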
On the technique in general: In qHTS, concentration-response curves come from the screen itself.

A short description of assay [6]: qHTS assay for measurement of the activity of small molecule inhibitors on Zika virus induced Caspase-3 activity in human astrocytoma cells (AID 1224859).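 Further: plate controls were ZIKV-infected untreated cells for no effect and uninfected cells for full effect.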 The essentials:
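Readout is luminescence from Caspase-Glo 3/7 added after a 6 h ZIKV infection (2 FFU/cell) of compound-pretreated (1 h) SNB-19 cells; data expressed as % inhibition versus uninfected and infected wells.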

Assay [7] in a line: qHTS Screen of the MIPE 4.0 Collection Against Ewings Sarcoma (RDES) (AID 1259252).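 Further: 100% = DMSO-treated cells and 0% = medium-only wells without cells; nearly all actives have a fitted effect of over 35% in size.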 In outline:
(§1)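 Dose series incubated 48 h with cells in RPMI plus 5% FBS, glutamine and penicillin/streptomycin; cell viability then quantified via CellTiter-Glo.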

Assay [8] in a line: Identifying Small Molecule Inhibitors of Pancreatic Cancer Stem Cells (SN12C, Adherent) (AID 1259358).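 Further: cell survival measured after 48 h of compound exposure.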 The essentials:
(§2)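 Endpoint: ATP-based luminescence, 48 h drug exposure. Bortezomib at 9.2 uM final as full-kill control; DMSO vehicle as negative control; activity normalized between vehicle and cell-free wells.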

The nature of assay [9]: Identifying Small Molecule Inhibitors of Pancreatic Cancer Stem Cells (SN12C, Spheroid) (AID 1259360).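 Further: 100% = DMSO-treated cells and 0% = wells without cells.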 The note with it: Potency: SN12C spheroid viability. In outline: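 Spheroids grown 14 days in stem cell media on nonadherent hydrogel before screening; cells attached 4 h, then compound exposure 48 h at 37C, 5% CO2. CellTiter-Glo luminescence normalized to DMSO (no inhibition) and no-cell wells (full inhibition).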

Assay [10] can be described thus: Identifying Small Molecule Inhibitors of Pancreatic Cancer Stem Cells (A278, Adherent) (AID 1259361).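 Further: 100% = DMSO-treated cells and 0% = cell-free media-only wells; nearly all actives have a fitted effect of over 35% in size.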 The essentials: as §2
For assay [11] the following is noted: Ebola virus entry cell assay, ratio channel.
A short description of assay [12]: qHTS assay to identify small molecule inhibitors of chordoma cells - UCH-1 (AID 1259355). Further: on the % scale 0 is the no-effect control and ±100 the full control effect; nearly all actives have a fitted effect of over 55% in size. The essentials: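 Cells (800/well) were seeded and left overnight at 37 C, 5% CO2, then treated with drugs at 15 concentrations plus a combination mix of auranofin, camptothecin, doxorubicin, rubitecan and topotecan. Viability after 48hr was read by CellTiter-Glo luminescence.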

The nature of assay [13]: qHTS assay to identify small molecule inhibitors of chordoma cells - UCH-2 (AID 1259356). Further: on the % scale 0 is the no-effect control and ±100 the full control effect.
Assay [14] is described as follows: qHTS Screen of the MIPE 4.0 Collection Against Ewings Sarcoma (TC71) (AID 1259253). Further: nearly all actives have a fitted effect of over 40% in size. Further: potency means the concentration at half of the fitted maximal effect. The essentials:
as §1

The nature of assay [15]: qHTS Screen of the MIPE 4.0 Collection Against Ewings Sarcoma (EW8) (AID 1259255). Further: nearly all actives have a fitted effect of over 35% in size. Further: potency means the concentration at half of the fitted maximal effect.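 On viability: 100% = DMSO-treated cells and 0% = medium-only wells without cells.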 The essentials:
as §1

Assay [16] can be described thus: qHTS Screen of the MIPE 4.0 Collection Against Ewings Sarcoma (TC32) (AID 1259256). Further: nearly all actives have a fitted effect of over 45% in size. Further: potency means the concentration at half of the fitted maximal effect. In outline: as §1

Results filed as inconclusive are left out. The source made the active and inactive calls. For most assays here, the call rests on the fitted dose curve; in most records, active means well fitted curve in the direction sought with a large enough effect; inconclusive means small, poorly fitted or top-dose-only effect, or another doubt; inactive means no such curve, though single readings can be large; an effect the other way counts as inactive or inconclusive.

What is called AC50 is the midpoint of the concentration-response curve, whichever way the signal moves.

Consider `CC1=C2C[C@@H]3[C@@H](CC=C4C[C@@H](O)CC[C@@]43C)[C@@H]2CC[C@]12O[C@H]1C[C@H](C)CN[C@H]1[C@H]2C`, for which the values for the Potency in assay [1] and in [2] were 23.5 µM (active) and 20.9 µM (active), respectively. Also, in [3], the cell viability, % of control (lower = more cytotoxic) worked out at 107%. The viability (% of control) in assay [4] came to 116%. In addition, the Potency entry in [5], in assay [7], in assay [8] and in [9] was “inactive” each time. Further, the call in assay [6] was inactive. Also, the IC50 (viability decrease) result in [10] was “inactive”.
Take `C=C1C[C@@H]2[C@H](CC[C@]3(C)C(=O)CC[C@@H]23)[C@@]2(C)C=CC(=O)C=C12`: the half-maximal activity concentration (AC50) in assay [11] is 15.8 µM (active). Besides, the Potency result in assay [5], in assay [12] and in assay [13] was “inactive” each time. Further, in assay [6], the result was inactive.
`CN(C)[C@@H]1C(=O)C(C(N)=O)=C(O)[C@@]2(O)C(=O)C3=C(O)c4c(O)cccc4[C@@](C)(O)[C@H]3C[C@@H]12`: the result in assay [11] and in assay [6] was inactive. Also, in assay [3], the cell viability, % of control (lower = more cytotoxic) worked out at 333%. The viability (% of control) in assay [4] worked out at 83.2%. Also, the Potency entry in assay [5], in assay [12] and in assay [13] was “inactive” throughout. For the same compound, the Potency in [14] was 3.72 µM (active); in [15], 11.8 µM (active); in assay [16], 6.62 µM (active).
Consider `CC[C@@]1(O)C(=O)OCc2c1cc1n(c2=O)Cc2cc3c(CN(C)C)c(O)ccc3nc2-1`, for which the AC50 in assay [11] was 5.62 µM (active). Besides, the Potency is 0.0118 µM (active) in [1] and 5.9 µM (active) in assay [2].
In the case of `Cn1cnc2c(F)c(Nc3ccc(Br)cc3Cl)c(C(=O)NOCCO)cc21`, the Potency entry in assay [1] and in assay [2] was “inactive” each time.
For the compound `O=c1[nH]c2ccccc2n1C1CCN(CCCC(c2ccc(F)cc2)c2ccc(F)cc2)CC1`, the AC50 in [11] was 7.94 µM (active). Besides, the result in assay [6] was inactive. Further, the Potency entry in assay [13] is “inactive”.
As for `CC(=O)SC[C@@H](C)C(=O)N1CCC[C@H]1C(=O)N[C@@H](Cc1ccccc1)C(=O)O`, the Potency result in [1] and in assay [2] was “inactive” each time.
Consider `CCC(C)n1ncn(-c2ccc(N3CCN(c4ccc(OC[C@H]5CO[C@](Cn6cncn6)(c6ccc(Cl)cc6Cl)O5)cc4)CC3)cc2)c1=O` (stereo partly specified), for which the AC50 in [11] was 2 µM (active). Also, the Potency is 0.743 µM (active) in assay [1] and 16.6 µM (active) in assay [2].
For `Cc1ccc(-n2nc(C(C)(C)C)cc2NC(=O)Nc2ccc(OCCN3CCOCC3)c3ccccc23)cc1`, the Potency in [1] was 10.5 µM (active). Further, the Potency entry in assay [2] was “inactive”.
For `CS(=O)c1ccc(-c2nc(-c3ccc(F)cc3)c(-c3ccncc3)[nH]2)cc1` (stereo unspecified) the same measures were “inactive” and “inactive”.
As to `CN1CCN(C(=O)O[C@H]2c3nccnc3C(=O)N2c2ccc(Cl)cn2)CC1`, the outcome in assay [11] and in assay [6] was inactive. In assay [3], the cell viability, % of control (lower = more cytotoxic) was determined as 126%. Also, in assay [4], the viability (% of control) came out at 135%. Also, the Potency result in assay [14], in assay [15], in [16], in assay [12] and in [13] was “inactive” in each case.
